# Assay results taken from PubChem BioAssay AID1671190 (National Center for Advancing Translational Sciences (NCATS), 2021).
# “And” between values parts separate entries of the source, which are not always exact repeats. Identical values can stand only once. The campaign covered roughly 580,000 compounds. About 6,100 (1.1%) were called active. Another 15% or so got no clear call; they are omitted. Many of the other results were omitted from the sample, so actives are more common in it than they were. Unmarked numbers belong to inactive results. The call rests on the fitted dose curve; in most records, active means well fitted inhibition curve with a large enough effect; inconclusive means small, poorly fitted or top-dose-only effect, or another doubt; inactive means no such curve, though single readings can be large or run the other way.
# Target: Polyunsaturated fatty acid lipoxygenase ALOX12 (Homo sapiens) (UniProt P18054)
# Test: Primary qHTS assay for inhibitors of human arachidonate 12S-lipoxygenase (ALOX12): Round 2
# Conditions: purified 12hLO, xylenol orange hydroperoxide absorbance; series mostly up to 108 µM; activity change, negative = inhibition: at the top concentration
# Method in brief: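 Purified human 12hLO (150 nM final) in 25 mM Hepes, 0.01% Triton X-100, pH 7.0 was preincubated 15 min at room temperature with compound. Then 40 uM arachidonic acid was added, 30 min. Hydroperoxide was read by Fe-XO absorbance ratio 573/405 nm.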
# On the % scale 0 is the no-effect control and ±100 the full control effect; potency means the concentration at half of the fitted maximal effect.
# Sequence of Polyunsaturated fatty acid lipoxygenase ALOX12 (Homo sapiens) (P18054 whole entry, looked up): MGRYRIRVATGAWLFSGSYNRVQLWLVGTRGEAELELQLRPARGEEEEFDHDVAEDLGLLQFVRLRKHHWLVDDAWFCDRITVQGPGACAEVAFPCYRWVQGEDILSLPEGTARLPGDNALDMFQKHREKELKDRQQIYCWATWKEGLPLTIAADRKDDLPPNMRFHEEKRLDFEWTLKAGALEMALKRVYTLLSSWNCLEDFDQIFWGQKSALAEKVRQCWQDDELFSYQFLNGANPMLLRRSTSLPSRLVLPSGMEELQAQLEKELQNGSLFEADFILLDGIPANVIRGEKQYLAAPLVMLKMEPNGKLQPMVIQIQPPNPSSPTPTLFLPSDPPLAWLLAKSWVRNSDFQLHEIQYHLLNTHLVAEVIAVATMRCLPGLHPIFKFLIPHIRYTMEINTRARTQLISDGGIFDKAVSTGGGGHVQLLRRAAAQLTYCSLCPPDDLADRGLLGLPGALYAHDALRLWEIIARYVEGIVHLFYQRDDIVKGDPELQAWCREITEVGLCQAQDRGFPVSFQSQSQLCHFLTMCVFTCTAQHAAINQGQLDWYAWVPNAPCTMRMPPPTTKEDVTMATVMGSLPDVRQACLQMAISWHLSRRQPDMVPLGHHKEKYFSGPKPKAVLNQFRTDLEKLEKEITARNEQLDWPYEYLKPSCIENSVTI
Structure (SMILES),"activity change, negative = inhibition [%]",Potency
Cc1cc(C)n(CCC(=O)NCC2CCN(c3cc(-c4ccc(F)cc4)[nH]n3)CC2)n1,43,–
CC(C)Cn1nc(C(=O)OCC(=O)Nc2ccc(OC(F)(F)F)cc2)c2ccccc2c1=O,3.44,–
N#Cc1ccccc1S(=O)(=O)N1CCN(C(=O)c2cc(-c3ccccc3)nn2-c2ccccc2)CC1,-13.3,–
Cc1ccc(C)c(C(C)NC(=S)NCc2ccc(Cl)cc2)c1 (stereo unspecified),–,31.6 µM (active)
C[C@H]1CN(C(=O)Nc2ccc(F)cc2)C[C@@H]1c1nc(-c2ccccc2)no1,-4.94,–
CC(=O)Nc1ccc(NC(=O)CSc2nnc(C3CC3)n2-c2ccccc2)cc1,14.7,–
CCOc1ccccc1NC(=O)c1cnc2ccccc2n1,-89,–
Cc1ccccc1OCCN(C)Cc1cc(=O)oc2cc(O)ccc12,-23.4,–
COc1ccc(C2=CC(c3ccccc3Cl)n3nc(-c4ccc(Cl)cc4)nc3N2)cc1 (stereo unspecified),–,5.01 µM (active)
O=C(/C=C/c1ccc(Cl)c([N+](=O)[O-])c1)c1cccnc1,–,17.8 µM (active)
O=c1cc(-c2cccnc2)nc2n(Cc3cccc(F)c3)c3ccccc3n12,55.1,–
O=C(Nc1nc(-c2ccncc2)cs1)C1COc2ccccc2O1 (stereo unspecified),–,14.1 µM (active)
NCCCNC(=S)NCCCN(Cc1ccc(Cl)cc1)c1ccc(Br)cn1,–,39.8 µM (active)
C=CCn1c(-n2nc(CC)cc2CC)nc2c1c(=O)n(C)c(=O)n2C,-0.9,–
CCNC(=O)CN(c1ccc(C)cc1)S(=O)(=O)c1ccc(SC)cc1,-25.5,–
Cc1cccc2c1NC(=O)C21CC(=O)Nc2c1cnn2C(C)(C)C (stereo unspecified),-1.1,–
Cc1ccccc1S(=O)(=O)N1CCCC(CCC(=O)NCC2CCCCC2)C1 (stereo unspecified),16.3,–
CCOC(CNC(=O)c1ccc2c(c1)ncn2-c1cccc(C)c1)OCC,-11.6,–
CCc1ccc(-c2cc(C(=O)NCc3ccco3)c3ccccc3n2)s1,–,17.8 µM (active) and 35.5 µM (active)
O=C(/C=C/c1cc2cc(Cl)ccc2o1)NC1CCCC1,-6.52,–
CCOc1ccc(CNS(=O)(=O)c2ccc(-c3ccc(=O)[nH]n3)o2)cc1,1.93,–
COc1ccc(-c2noc(CNC(=O)COc3cccc(C)c3C)n2)cc1OC,19.2,–
COc1ccc(-c2noc(-c3cc4cc(Cl)ccc4oc3=O)n2)cc1OC,-21.2,–
Cc1ccc(C(=O)c2ccc(N3CCN(C)CC3)c([N+](=O)[O-])c2)cc1,-21.1,–
COC(=O)Cc1cc(=O)n(-c2nc3ccccc3s2)[nH]1,–,6.31 µM (active)
O=C(NCC1CCN(c2cc(-c3ccc(Cl)cc3)[nH]n2)CC1)c1ccc2nc[nH]c2c1,-1.91,–

Structure (SMILES),"activity change, negative = inhibition [%]",Potency
Cc1ccc(NS(=O)(=O)c2cccc(C(=O)N(C)C(C)c3nc4ccccc4s3)c2)cc1 (stereo unspecified),-24.6,–
COc1cc(/C=C/C(N)=O)cc(OC)c1OC,10.5,–
O=C(NC(=S)Nc1cccc2c(O)cccc12)c1cccc(Br)c1,–,17.8 µM (active)
Cc1c(NC(=S)NC(=O)CCc2ccccc2)c(=O)n(-c2ccccc2)n1C,0,–
CC1(C)Cc2ccccc2-c2[nH]c(=S)[nH]c(=O)c21,–,7.94 µM (active)
COc1ccc2cc(CNC(=O)c3nccnc3N)ccc2c1,-2.78,–
Clc1cccc(-n2ncc3c(NCCc4ccccc4)ncnc32)c1,–,44.7 µM (active) and 8.91 µM (active)
CCCn1nc(C(=O)Nc2nc(-c3ccc(NC(C)=O)cc3)cs2)c2ccccc2c1=O,9.87,–
COc1ccc(-c2nc3cnccn3c2NC2CCCCC2)cc1-c1cccc(Cl)c1,–,7.94 µM (active)
COc1ccc(NC(C)=O)cc1NC(=O)CCn1cnc2c1c(=O)n(C)c(=O)n2C,2.56,–
O=C1c2c(nc(COc3ccccc3)n2Cc2ccccc2)NCCN1Cc1cccc(Cl)c1,46.7,–
CN(Cc1ccccc1N1CCCC1)C(=O)c1ccc(S(=O)(=O)N2CCOCC2)cc1,7.09,–
COc1cc(C2C(C(=O)c3sc(C)nc3C)=C(O)C(=O)N2CCN(C)C)cc(OC)c1OC (stereo unspecified),3.5,–
Cc1nc(C)c(C(=O)N2CCCC(C(=O)NCc3ccccc3)CCNC(=O)CC2)s1 (stereo unspecified),-1.73,–
C=CCSc1nc2c(c(=O)[nH]c(=O)n2C)n1CCCCC,-30.9,–
CC(C)Oc1ccc(-c2cc(C(=O)NCc3ccncc3)c3ccccc3n2)cc1,2.41,–
COc1ccc(NC2CC(=O)N(C)C2=O)cc1 (stereo unspecified),-37.5,–
CCc1ccc(-c2nc(-c3nc(-c4cccs4)cs3)sc2C)cc1,-10.7,–
C#CCOC(=O)c1cccc(C(=O)O)c1,-28.2,–
C=CCNc1nc(C)nc(OC)n1,-0.148,–
CCCNC(=O)c1cn(-c2ccccc2)nc1-c1cccnc1,3.41,–
COc1ccc(NC(=O)c2cn(-c3ccccc3)nc2SC)cc1,-7.47,–
CCOc1ccc(C(=O)NC(=S)Nc2ccc(N3CCOCC3)c(Cl)c2)cc1[N+](=O)[O-],–,14.1 µM (active)
Cc1cc(/C=N/NC(N)=O)c(C)n1C1CCCCC1,6.3,–
CCN(CC)C(=O)C1=C(C)N=C2SC=C(CC(=O)NCc3ccco3)N2C1c1ccccc1F (stereo unspecified),44.2,–
